# HCV inh = HCV inhibition; Potency, µM (highest dose often 41.8 µM), without a hit: top-dose activity change, negative = inhibition, usual class: inhibitors; actives 3.4% (n = 340,000); Huh7.5.1 HCVcc-Cre infection, luciferase reporter, 44 h; note: potency is the fitted concentration of half-maximal effect; % is set by controls: 0 for no effect and ±100 for the full control effect
#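 HCVcc-Cre virus at an moi near 0.5 was added right after compound to cells cultured 4 h from seeding (1,000 cells/well). Luciferase activity was determined 44 h later, 15 min after substrate addition at RT.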
# Cycloheximide cs = affects cycloheximide protein synthesis inhibition readout, counter-screen. cell reporter, cycloheximide protein synthesis inhibition counterscreen. actives 12% (n = 300,000). max response, %. AID 2314; in the data active = max response mostly above about 13%, no sharp cut-off; inactive = mostly below about 14%; note: read at 38.3 µM for the half of the compounds with a filed dose; 0% is about no effect
# AMA1-RON2 inh = inhibitors of Plasmodium falciparum AMA1-RON2 interaction; AlphaScreen AMA1-biotinylated RON2 peptide binding; Potency, µM (highest dose often 58.2 µM), for the others: at the highest dose activity change, negative = inhibition, usual class: inhibitors; actives 0.2% (n = 360,000); AID 720542;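 note: potency is the fitted concentration of half-maximal effect; 0% = vehicle wells and -100% = peptide control; nearly all actives have a fitted effect of over 45% in size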
#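 AMA1 (3D7) with his tag at 25 nM final met compounds first, then biotinylated RON2 peptide at 25 nM; detection used donor plus acceptor beads, 10 µg/mL apiece, read by AlphaScreen after 30 min at room temperature.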
# Pf growth 96h = P. falciparum growth inhibition at 96 hour, primary screen for plastid delayed-death inhibitors; Potency, µM (series often up to 28.7 µM), for inactives: at the top dose activity change, negative = inhibition, actives largely listed as inhibitors; actives 6.9% (n = 320,000); AID 504834; P. falciparum luciferase reporter growth, 96 h; note: potency is the fitted concentration of half-maximal effect; % is set by controls: 0 for no effect and ±100 for the full control effect
#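 Infected RBCs, 2% Hct / 0.05% parasitemia final; luciferase-reporter P. falciparum; cpd 96 h, 37 C, 5% CO2; luciferase detection reagent; luminescence.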
# Pf growth 48h = inhibits P. falciparum growth in the first generation, 48 h. P. falciparum luciferase growth in erythrocytes, 48 h. actives 5.9% (n = 310,000). Potency, µM (series often up to 28.7 µM), inactives show top-dose activity change, negative = inhibition, most hits filed as inhibitors. AID 504832; note: potency is the fitted concentration of half-maximal effect; % is set by controls: 0 for no effect and ±100 for the full control effect
#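 Luminescence readout; reporter = integrated firefly luciferase in P. falciparum. RBC culture at 2% hematocrit, 0.1% parasitemia final, 37 C/5% CO2; decreased signal taken as growth inhibition.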
# Shiga inhibitor = inhibitors of Shiga toxin in Vero cells | Vero cells, Shiga toxin protein synthesis inhibition reporter | inhibition, % at 38.7 µM | actives 9.2% (n = 290,000) | AID 2315; in the data active = inhibition mostly above about 28%, no sharp cut-off; inactive = mostly below about 43%; note: 0% is about no effect
# * = called active by the depositor; i = inactive; ? = inconclusive; / = no result given; + = active, no number. This is a sample that favours compounds with a hit; in the whole collection about 21% have one here. Unless noted, calls come from the whole dose curve; as a rule, active = well fitted curve in the direction sought with a large enough effect; inconclusive = small, poorly fitted or top-dose-only effect, or another doubt; inactive = no such curve, though single readings can be large; an effect the other way counts as inactive or inconclusive.
SMILES,HCV inh,Cycloheximide cs,AMA1-RON2 inh,Pf growth 96h,Pf growth 48h,Shiga inhibitor
O=C(Nc1ccc(Cc2ccncc2)cc1)c1ccc(Cl)c([N+](=O)[O-])c1,-21.1%,8.6*,-4.8%,?,?,-1.8
COc1ccc(CCNC(=O)CC(=O)NCCc2ccc(OC)cc2)cc1,2.9%,-1.6,15.5%,-1.6%,?,-2.9
COc1cccc(/C(O)=C2\C(=O)C(=O)N(c3ccccn3)C2c2ccccc2OC)c1 (centres undefined),3.8%,-1.2,4.7%,5.22µM*,8.1%,28.3
Cc1ccc(C)c(NC(=O)CN2C(=O)C3CC=CCC3C2=O)c1 (centres undefined),/,/,6.5%,/,/,/
Cc1ccc(NC(=O)c2ccc(S(=O)(=O)NCc3cccnc3)cc2)c(C)c1,-20.5%,1.1,-12.2%,3.1%,11.1%,-4.1
Cc1cccc(NC(=O)CCCN2C(=O)C3CC=CCC3C2=O)c1 (centres undefined),14.2%,14.2,0.0%,56.1%,7.1%,8.3
Cc1ccsc1C(=O)N1CC=C(c2ccccc2)CC1,14.8%,/,0.8%,-23.9%,?,/
CCc1ccc(N2C(=O)CN(Cc3ccccc3)C2=S)cc1,-3.5%,9.3,-15.2%,25.5%,?,25.2
Cc1ccc(O)c(C(=O)/C=C/c2ccc3c(c2)OCCCO3)c1,?,80.8*,?,?,89.0%,154.8*
Cc1ccc(C(=O)O)cc1NC(=O)CSc1ncnc2sc3c(c12)CCC3,3.5%,-3.4,3.5%,13.0%,-2.9%,13.2
Cc1oc2c(CN3CCOCC3)c(O)ccc2c(=O)c1-c1ccc(Cl)cc1,8.7%,0.8,-12.4%,9.28µM*,?,-1.4
O=C(Nc1cccc(Oc2ccc(C(=O)O)c(C(=O)O)c2)c1)c1ccc(-c2ccccc2)cc1,10.0%,-0.8,-2.8%,56.2%,1.65µM*,-4.3
Cc1ccc(-n2c(C)nnc2SCC(=O)N(C)c2c(N)n(Cc3ccccc3)c(=O)[nH]c2=O)cc1,16.6%,/,6.4%,?,-9.5%,/
CCCNc1nc2c(c(=O)[nH]c(=O)n2C)n1CCCc1ccccc1,-2.7%,-1.7,-1.6%,14.8%,/,-3.5
Cc1ccc(C(=O)NCCC(=O)N2CCOCC2)cc1,25.5%,50.1*,-8.1%,11.5%,183.9%,85.4*
O=C(Nc1cc(Cl)ccc1N1CCOCC1)C1CC1,7.7%,/,-7.3%,/,/,/
O=C(NCc1ccccc1)c1ccc(C(=O)N(C2CCCCC2)C2CCCCC2)cc1,?,0.7,8.6%,9.28µM*,/,-11.6
Cc1ccc2nc(/C(C#N)=N/O)[nH]c2c1,20.8%,3.8,49.0%,13.1µM*,?,16.0
CCc1occc(=O)c1Oc1cc(NN2CCCCC2)c([N+](=O)[O-])cc1[N+](=O)[O-],-17.4%,-2.0,-12.6%,?,-39.9%,-4.4
CCN1CC(CN(C)Cc2nc(Cc3ccccc3)no2)CC1=O (centres undefined),6.2%,-2.9,-10.1%,?,30.6%,5.4
CC(C)(C)Sc1ccc([N+](=O)[O-])cc1C(=O)Nc1ccncc1,-6.9%,13.3,14.0%,0.928µM*,?,52.1*
O=C(Nc1ccc(N2CCOCC2)c([N+](=O)[O-])c1)c1ccco1,-11.3%,20.2*,11.3%,-22.0%,19.7%,69.7*
Cn1nc(C(C)(C)C)cc1C(=O)N1CCCCC1c1cc(C(=O)Nc2ccc3c(c2)OCO3)no1 (centres undefined),/,/,-4.8%,/,/,/
COc1ccc(-c2cccc(NC(=O)c3cccs3)c2)nn1,3.55µM*,/,7.3%,7.38µM*,9.28µM*,/
O=C(NCc1ccccc1)c1ccc2nc(-c3ccco3)c(-c3ccco3)nc2c1,-7.8%,-2.5,-20.5%,11.7µM*,/,-5.9
C/C(=N\NC(N)=S)c1ccc2c(c1)OCCO2,?,26.5*,53.1%,?,-14.4%,42.9*
CC(=O)c1ccc(NC(=O)c2ccc3nc(-c4ccco4)c(-c4ccco4)nc3c2)cc1,?,-2.1,10.8%,/,11.7µM*,-18.0
CC(C)C[C@H](NC(=O)c1nc[nH]c1C(=O)N(C)Cc1ccccc1)C(=O)OC(C)(C)C,9.1%,-1.0,60.4%,7.38µM*,?,-3.6
CN(CC(=O)Nc1cccc(F)c1)C(=O)CSc1ccccc1F,-0.6%,0.9,-15.6%,17.0%,?,1.3
